From PubChem BioAssay come the findings set out here.

For one experiment, the target named is Albumin (Bos taurus) (UniProt P02769). As to the kind of experiment: compounds binding labelled BSA control protein – biochemical, small-molecule microarray, Alexa647 label, 635/667 nm fluorescence, artefact control for SMM control protein annotation, profiling panel (AID 1118).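 Note: score merges 667 nm emission intensity and signal-to-noise per printed compound spot.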 As to conditions: BSA-A647 binding, fluorescence 635 nm, higher = more signal.
Albumin (Bos taurus), sequence (P02769 whole entry, looked up): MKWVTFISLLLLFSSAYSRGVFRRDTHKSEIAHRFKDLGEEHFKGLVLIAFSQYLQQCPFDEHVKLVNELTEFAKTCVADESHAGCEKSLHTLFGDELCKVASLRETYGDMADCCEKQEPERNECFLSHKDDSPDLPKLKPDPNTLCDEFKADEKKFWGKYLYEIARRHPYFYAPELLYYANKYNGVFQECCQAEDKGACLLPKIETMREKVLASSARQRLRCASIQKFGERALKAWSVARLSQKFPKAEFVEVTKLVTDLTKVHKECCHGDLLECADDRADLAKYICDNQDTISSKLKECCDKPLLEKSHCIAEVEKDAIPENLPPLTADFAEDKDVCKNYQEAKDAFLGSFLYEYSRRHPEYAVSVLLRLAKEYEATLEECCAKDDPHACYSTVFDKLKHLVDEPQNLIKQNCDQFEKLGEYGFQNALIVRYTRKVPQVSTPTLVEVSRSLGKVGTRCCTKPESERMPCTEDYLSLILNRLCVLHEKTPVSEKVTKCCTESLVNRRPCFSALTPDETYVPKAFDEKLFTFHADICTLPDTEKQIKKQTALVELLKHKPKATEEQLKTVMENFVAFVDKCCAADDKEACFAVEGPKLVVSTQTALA
A short description of experiment [1]: probe aXIP binding to arrayed compounds – biochemical, NeuroSMM set, 635/667 nm fluorescence, primary screen (AID 1119).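 Note: probe is the protein aXip251-270 applied at 1 µg/mL to compound-printed slides; binding of probe to printed compounds measured as 667 nm fluorescence plus signal to noise.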 As to conditions: small-molecule microarray, higher = more signal, called active from +8 up or from −8 down.
Experiment [2] can be described thus: probe aNOTCH3 binding on compound microarray – biochemical, small-molecule microarray, 635/667 nm fluorescence, primary screen (AID 1120).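 Note: probe is a biotin-tagged antibody raised against NOTCH3 rather than NOTCH3 protein; score merges spot fluorescence near 667 nm with spot signal to noise.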 As to conditions: higher = more signal.
A short description of experiment [3]: probe aNOTCH2 binding on compound microarray – biochemical, small-molecule microarray, 635/667 nm fluorescence, primary screen (AID 1121).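 Note: score merges feature fluorescence read at 667 nm with its signal to noise.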 As to conditions: higher = more signal.
Experiment [4] deals with Carbonic anhydrase 2 (Homo sapiens) (UniProt P00918). As to the kind of experiment: compounds binding carbonic anhydrase 2 – biochemical, small-molecule microarray, Alexa647-labelled CAII, profiling panel (AID 1122). As to conditions: CAII-A647 binding fluorescence, higher = more signal.
Experiment [5] in a line: COS7 lysate on small-molecule microarray, probe aHis, 635 nm (AID 1123).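 Note: z-score combines 667nm fluorescence intensity with signal-to-noise per printed compound spot.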 As to conditions: COS7 cell lysate, fluorescence, higher = more signal.
A short description of experiment [6]: probe aLAP1 signal on lysate-treated microarray – cell lysate, small-molecule microarray, COS7 lysate, primary screen (AID 1124).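 Note: lysate comes from COS7 cells expressing LAP1 and is applied at 0.3 µg/mL; score merges spot fluorescence near 667 nm with signal-to-noise over triplicate slides.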 As to conditions: probe aLAP1, fluorescence, higher = more signal.
A further experiment concerns Sam68 (KHDRBS1). As to the kind of experiment: compounds binding KHDRBS1 protein – biochemical, small-molecule microarray, 635 nm fluorescence, primary screen (AID 1125).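 Note: score merges 667 nm channel intensity with signal to noise over triplicate slides.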 The conditions noted are these: higher = more signal.
Experiment [7] relates to Chordin-like protein 2 (CHRDL2). Kind of experiment: compounds binding chordin-like 2 – biochemical, small-molecule microarray, 635 nm fluorescence, primary screen (AID 1126).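 Note: printed compound slides probed with Chrdl2 protein at 4 µg/mL for 1 h at 4 C; score merges 667 nm emission intensity with signal to noise over three replicate slides.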 The conditions noted are these: fluorescence 635 nm, higher = more signal.
For experiment [8], the target named is Concanavalin-A (Canavalia ensiformis) (UniProt P02866). As to the kind of experiment: compounds binding concanavalin A lectin – biochemical, small-molecule microarray, Alexa647 label, 635 nm, artefact control for SMM control protein annotation, primary screen (AID 1127).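 Note: z combines 667 nm emission intensity with signal-to-noise across three replicate slides.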 The conditions noted are these: ConA-A647 binding fluorescence, higher = more signal.
Concanavalin-A (Canavalia ensiformis), sequence (P02866 whole entry, looked up): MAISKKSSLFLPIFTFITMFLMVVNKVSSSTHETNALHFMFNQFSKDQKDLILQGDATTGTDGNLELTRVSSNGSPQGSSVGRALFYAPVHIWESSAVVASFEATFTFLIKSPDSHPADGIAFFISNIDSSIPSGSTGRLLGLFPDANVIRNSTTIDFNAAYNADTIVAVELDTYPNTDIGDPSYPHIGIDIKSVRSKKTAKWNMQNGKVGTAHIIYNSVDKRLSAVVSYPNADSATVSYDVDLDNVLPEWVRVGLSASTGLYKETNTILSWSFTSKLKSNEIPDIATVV
Experiment [9] is described as follows: compounds binding Alexa647 anti-His antibody – biochemical, small-molecule microarray, 635 nm fluorescence, artefact control for SMM control protein annotation, primary screen (AID 1128).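 Note: score merges feature fluorescence with signal-to-noise for each printed compound spot.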 As to conditions: higher = more signal.
Experiment [10] concerns Human papillomavirus type 1a E7 protein (residues 1-88). As to the kind of experiment: HPV1a E7 small-molecule binders, primary screen, biochemical, small-molecule microarray, residues 1-88, 635 nm (AID 1129). The conditions noted are these: small-molecule microarray binding, fluorescence 635 nm; higher = more signal.
In experiment [11] the target is Focal adhesion kinase 1 (Homo sapiens) (UniProt Q05397). Kind of experiment: PTK2 protein binding on printed compound slides – biochemical, small-molecule microarray, 635/667 nm fluorescence, BSA, DTT, primary screen (AID 1130).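 Note: composite of spot emission at 667 nm and signal to noise over triplicate slides.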 The conditions noted are these: 635 nm fluorescence, higher = more signal.
Focal adhesion kinase 1 (Homo sapiens), sequence (Q05397 whole entry, looked up): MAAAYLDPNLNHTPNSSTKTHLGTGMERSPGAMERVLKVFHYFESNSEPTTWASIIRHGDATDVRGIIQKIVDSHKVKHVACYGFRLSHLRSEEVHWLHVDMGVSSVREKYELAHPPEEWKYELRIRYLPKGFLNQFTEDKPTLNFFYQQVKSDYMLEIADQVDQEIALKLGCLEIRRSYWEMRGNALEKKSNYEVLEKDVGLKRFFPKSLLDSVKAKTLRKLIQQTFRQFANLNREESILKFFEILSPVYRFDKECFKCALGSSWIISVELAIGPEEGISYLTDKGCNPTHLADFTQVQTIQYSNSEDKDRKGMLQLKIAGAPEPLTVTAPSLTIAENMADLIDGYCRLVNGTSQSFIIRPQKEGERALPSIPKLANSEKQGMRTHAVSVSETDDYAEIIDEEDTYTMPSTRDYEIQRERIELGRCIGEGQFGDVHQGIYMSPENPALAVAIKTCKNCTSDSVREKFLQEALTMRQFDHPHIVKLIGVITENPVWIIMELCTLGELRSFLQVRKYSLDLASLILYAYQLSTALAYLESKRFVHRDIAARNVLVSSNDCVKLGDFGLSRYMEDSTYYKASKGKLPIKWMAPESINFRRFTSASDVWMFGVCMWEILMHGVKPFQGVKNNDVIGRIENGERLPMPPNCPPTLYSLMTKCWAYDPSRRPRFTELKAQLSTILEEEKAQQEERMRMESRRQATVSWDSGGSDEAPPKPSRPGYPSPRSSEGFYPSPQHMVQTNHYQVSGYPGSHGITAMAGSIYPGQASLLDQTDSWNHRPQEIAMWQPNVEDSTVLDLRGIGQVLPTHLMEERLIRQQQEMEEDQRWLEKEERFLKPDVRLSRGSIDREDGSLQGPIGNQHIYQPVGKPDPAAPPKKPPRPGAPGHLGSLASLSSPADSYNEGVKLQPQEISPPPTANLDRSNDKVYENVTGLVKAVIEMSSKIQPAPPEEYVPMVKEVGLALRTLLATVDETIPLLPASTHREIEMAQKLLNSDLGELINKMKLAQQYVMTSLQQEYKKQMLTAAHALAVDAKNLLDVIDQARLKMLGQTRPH
The test system of experiment [12] is Fibrinogen (Alexa647-labelled). As to the kind of experiment: Alexa647-fibrinogen binding to printed small molecules – biochemical, small-molecule microarray, 635/667 nm fluorescence, artefact control for SMM control-protein annotation, profiling panel (AID 1131).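 Note: z-score merges 667 nm fluorescence with per-spot signal-to-noise over triplicate slides.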 As to conditions: fibrinogen-A647 binding fluorescence, higher = more signal.
Experiment [13] deals with Follistatin (Homo sapiens) (UniProt P19883). As to the kind of experiment: FST protein binding to printed compounds – biochemical, small-molecule microarray, 635/667 nm fluorescence, primary screen (AID 1132). As to conditions: 635 nm fluorescence, higher = more signal.
Follistatin (Homo sapiens), sequence (P19883 whole entry, looked up): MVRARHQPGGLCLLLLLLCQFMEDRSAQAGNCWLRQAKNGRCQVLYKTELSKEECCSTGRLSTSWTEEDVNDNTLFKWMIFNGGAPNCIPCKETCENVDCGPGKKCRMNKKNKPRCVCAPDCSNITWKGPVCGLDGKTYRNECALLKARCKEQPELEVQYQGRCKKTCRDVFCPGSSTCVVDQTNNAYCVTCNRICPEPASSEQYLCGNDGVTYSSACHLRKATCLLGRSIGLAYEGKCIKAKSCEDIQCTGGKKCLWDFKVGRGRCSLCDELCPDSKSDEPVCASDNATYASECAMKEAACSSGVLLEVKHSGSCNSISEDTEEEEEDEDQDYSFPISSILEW
For experiment [14], the target named is Fibroblast growth factor 2 (Homo sapiens) (UniProt P09038). Kind of experiment: basic fibroblast growth factor binding to printed compounds – biochemical, small-molecule microarray, 635/667 nm fluorescence, primary screen (AID 1133). The conditions noted are these: FGF2, fluorescence 635/667, higher = more signal.
Fibroblast growth factor 2 (Homo sapiens), sequence (P09038 whole entry, looked up): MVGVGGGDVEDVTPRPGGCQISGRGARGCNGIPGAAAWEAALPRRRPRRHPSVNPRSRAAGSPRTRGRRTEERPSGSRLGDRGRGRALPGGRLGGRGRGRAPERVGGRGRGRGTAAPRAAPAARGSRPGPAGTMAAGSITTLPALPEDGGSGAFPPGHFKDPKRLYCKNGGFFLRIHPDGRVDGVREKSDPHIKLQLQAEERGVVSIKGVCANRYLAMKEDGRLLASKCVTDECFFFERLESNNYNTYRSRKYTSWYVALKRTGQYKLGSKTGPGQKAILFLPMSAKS
The nature of experiment [15]: JC-1 mitochondrial potential readout, lung cancer cells – cell-based, A549, JC-1 fluorescence, basal, 24 h, 100 nL, profiling panel (AID 1138).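 Note: A549 lung adenocarcinoma cells under basal conditions with no added stimulus; test concentration not given here.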 As to conditions: higher = more signal.
Another experiment relates to Lefty1. Kind of experiment: Lefty1 protein binding to printed compounds – biochemical, small-molecule microarray, 635/667 nm fluorescence, primary screen (AID 1139). As to conditions: fluorescence 635/667, higher = more signal.
Experiment [16] relates to wheat germ agglutinin (Triticum aestivum), Alexa647-labelled. Kind of experiment: Alexa647-WGA lectin binding to printed small molecules – biochemical, small-molecule microarray, 635/667 nm fluorescence, artefact control for SMM control-protein annotation, profiling panel (AID 1140).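 Note: score merges 667 nm feature emission with signal to noise over triplicate slides.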 The conditions noted are these: WGA-A647 binding, 635 nm fluorescence, higher = more signal.

Experiment [17] concerns the target Luciferin 4-monooxygenase (Photinus pyralis) (UniProt P08659). Kind of experiment: inhibition of purified Photinus pyralis luciferase – biochemical, luminescence, purified enzyme, 2006 set, primary screen (AID 1141).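 Note: cell-free assay with purified firefly luciferase at 100 ng per well in PBS; test concentration not given here.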 As to conditions: purified firefly luciferase, SteadyGlo luminescence, 30 min; higher = more signal, called active from +8 up or from −8 down.

Calls of active or inactive are those of the source.

Luciferin 4-monooxygenase (Photinus pyralis), sequence (P08659 whole entry, looked up): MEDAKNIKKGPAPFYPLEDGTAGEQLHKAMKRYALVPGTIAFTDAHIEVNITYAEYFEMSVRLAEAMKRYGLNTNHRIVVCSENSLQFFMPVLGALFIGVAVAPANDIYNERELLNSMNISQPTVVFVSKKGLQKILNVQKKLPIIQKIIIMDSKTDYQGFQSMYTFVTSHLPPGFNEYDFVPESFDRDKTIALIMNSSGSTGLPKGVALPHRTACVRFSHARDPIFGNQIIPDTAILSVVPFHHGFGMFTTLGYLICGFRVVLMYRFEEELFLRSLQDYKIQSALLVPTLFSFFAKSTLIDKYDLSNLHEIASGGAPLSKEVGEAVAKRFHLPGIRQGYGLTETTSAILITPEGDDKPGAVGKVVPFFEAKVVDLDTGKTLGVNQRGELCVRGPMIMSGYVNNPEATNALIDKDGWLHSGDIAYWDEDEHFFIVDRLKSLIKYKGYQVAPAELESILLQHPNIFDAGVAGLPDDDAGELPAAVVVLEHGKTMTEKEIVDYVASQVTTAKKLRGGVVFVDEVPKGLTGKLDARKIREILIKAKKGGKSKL

`CN(C)CCCNC(=O)[C@@H]1c2ccccc2C(=O)N(Cc2ccccc2)[C@H]1c1ccc(CO)cc1`: the composite z-score with Albumin (Bos taurus) is -0.688; in [2], -0.0971; in experiment [3], -0.205; in [4], 0.196; in experiment [5], 0.662; in experiment [6], 1.37. In addition, the composite z-score in the experiment with Sam68 (KHDRBS1) is -0.0257; in experiment [7], -0.623; in [8], -0.312; in [9] it was 0.514; in experiment [10], -0.958; in experiment [11], -0.193. The composite z-score was -0.355 in experiment [12]; -0.242 in experiment [13]; -0.158 in experiment [14]; -0.201 in the experiment on Lefty1; -0.0107 in experiment [16]. For the same compound, the composite Z-score in [1] was 0.799 (inactive). In addition, the figures for the z-score in experiment [15] and in [17] were 1.85 and -0.784 (inactive), respectively.

For the compound `CO[C@H]1COC(=O)[C@H](C)NC(=O)[C@@H](C)COC(=O)CC=C[C@@H]1C`, the composite z-score is -0.331 in the experiment with Albumin (Bos taurus); -0.0391 in experiment [2]; -0.192 in [3]; -0.336 in [4]; -0.851 in experiment [5]; -0.0193 in experiment [6]. In addition, the composite z-score is 0.41 in the experiment on Sam68 (KHDRBS1); 0.858 in experiment [7]; 0.303 in experiment [8]; -0.133 in experiment [9]; -0.0179 in experiment [10]; -0.274 in [11]. Further, the composite z-score in experiment [12] was -0.177; in experiment [13], 0.598; in experiment [14] it was 1.34; in the experiment on Lefty1 it was 0.572; in experiment [16], -0.114. In addition, the composite Z-score in experiment [1] was 0.0462 (inactive). For the same compound, the z-score in experiment [15] was -0.855; in [17], 0.514 (inactive).

For the compound `CC(C)NC(=O)[C@@]1(C)c2ccccc2C(=O)N(Cc2cc(F)cc(C(F)(F)F)c2)[C@H]1c1ccc(CO)cc1`, the composite z-score in the experiment with Albumin (Bos taurus) is 0.293; in experiment [2], 0.191; in experiment [3], -0.102; in [4], 0.645; in experiment [5], 1.03; in [6], 0.433. The composite z-score in the experiment on Sam68 (KHDRBS1) is 1.23; in [7], 0.153; in [8] it was 0.674; in experiment [9], 0.886; in experiment [10], 0.982; in experiment [11], 0.0792. Also, the composite z-score in experiment [12] is 0.335; in experiment [13] it was 0.677; in experiment [14], 1.67; with Lefty1 it was 0.0338; in experiment [16] it was 0.512. Also, the composite Z-score in experiment [1] was 0.74 (inactive). Besides, the z-score in experiment [15] is -0.483; in experiment [17], 0.433 (inactive).

In the case of `CCCNC(=O)OC[C@H]1O[C@H](CCON=C[C@@H](OC)[C@H](C)C=CCC(=O)OC)C=C[C@@H]1Oc1ccc(OC)cc1`, the composite z-score with Albumin (Bos taurus) is -1.05; in experiment [2], 0.142; in experiment [3], -0.192; in [4], 0.0769; in experiment [5], 0.438; in [6], 0.325. Besides, the composite z-score was 0.693 in the experiment on Sam68 (KHDRBS1); 1.16 in experiment [7]; -1.26 in [8]; 2.2 in [9]; -0.0259 in experiment [10]; -0.0322 in experiment [11]. Also, the composite z-score is 0.325 in experiment [12]; 0.0998 in experiment [13]; 0.109 in experiment [14]; 0.548 with Lefty1; 0.183 in experiment [16]. Moreover, the composite Z-score in experiment [1] is -0.431 (inactive). Moreover, the z-score is 0.139 in [15] and -0.276 (inactive) in experiment [17].

For `C=CC[C@]1(C(=O)NCc2ccccc2)N=C(c2ccc(OCCCO)cc2)O[C@H]1c1ccccc1`, the composite z-score in the experiment with Albumin (Bos taurus) was 0.866; in [2], 0.0488; in [3] it was -0.123; in experiment [4], 0.69; in experiment [5] it was 2.65; in experiment [6] it was 0.308. Further, the composite z-score in the experiment on Sam68 (KHDRBS1) is 1.28; in [7], -0.911; in [8] it was 0.691; in experiment [9], -0.158; in experiment [10], 1.22; in experiment [11], 0.115. Further, the composite z-score in experiment [12] was 0.632; in experiment [13] it was 0.431; in experiment [14] it was -0.35; in the experiment on Lefty1, -0.0085; in experiment [16], 0.366. In addition, the composite Z-score in [1] is -0.275 (inactive). Besides, the figures for the z-score in experiment [15] and in [17] were 0.453 and 0.185 (inactive), respectively.

Turning to `CCOC(=O)NN=C1C[C@@H](O)[C@@H](O)[C@@H]2[C@@H]3C(=O)N(CC)C(=O)[C@@H]3CC[C@@H]12`, the composite z-score in the experiment with Albumin (Bos taurus) is 0.338; in experiment [2] it was -0.0864; in [3], -0.125; in experiment [4], 0.735; in [5], 0.472; in experiment [6], -0.0313. In addition, the composite z-score in the experiment with Sam68 (KHDRBS1) amounted to 0.976; in experiment [7], 0.0151; in experiment [8], 0.481; in [9] it was 0.249; in experiment [10] it was 0.707; in experiment [11], 0.25. Further, the composite z-score in experiment [12] is 0.356; in [13], 0.314; in experiment [14], -0.0549; in the experiment with Lefty1, 0.476; in experiment [16] it was -0.203. Further, the composite Z-score in experiment [1] is 0.112 (inactive). For the same compound, the z-score in [15] was 0.0102; in experiment [17], 0.439 (inactive).
